Consider 27 compounds from PubChem BioAssay (EPA / NIEHS).

Activity calls are given as the source filed them. Rule for the calls: active = hit-call score of the fitted dose curve at least 0.9, where 1 is the maximum; inactive = score below 0.9.

A short description of this test: CCTE_Shafer_MEA_acute_per_network_burst_spike_number_std: CCTE's Neural Acute Assay for Standard Deviation of Number of Spikes in a Network Burst, Shafer Lab (AID 2284020).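 Note: fitted for decrease in spike-number SD versus DMSO so actives lower it.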 Here is the method:
CCTE_Shafer_MEA_acute assay is conducted using Axion Biosystems 48 well microelectrode array (MEA) plates and Maestro recording system. Each well of the MEA plate contains a grid of 16 microelectrodes embedded in the culture surface. Electrically active cells, such as neurons, can be cultured over the electrodes, and electrical activity in these cells can be recorded extracellularly. The spontaneous firing of neurons is captured from each electrode on a microsecond timescale providing both temporally and spatially precise data. […] The CCTE_Shafer_MEA_acute assay uses primary cultures of rat cortical neurons. As these cultures mature over time, neural networks develop functional activity and form cohesive networks in which electrical activity can be highly coordinated. Baseline 40-minute recordings are made on days post-plating 13 or 15, followed by a secondary 40-minute recording after chemical exposure.CCTE_Shafer_MEA_acute_per_network_burst_spike_number_std is a component of the CCTE_Shafer_MEA_acute assay. It measures the standard deviation of the number of spikes (action potential firings) in a network burst (temporally-clustered group of spikes across multiple electrodes) during a recording in a microelectrode array (MEA) using Axion Biosystems Maestro 768 channel amplifier with the AxIS adaptive spike detector. The recordings before and after chemical treatment are used to calculate a percent change in the standard deviation of the number of spikes in network bursts in each well.Data from the assay component CCTE_Shafer_MEA_acute_burst_spike_number_std was analyzed into 1 assay endpoint. This assay endpoint, CCTE_Shafer_MEA_acute_burst_spike_number_std, was analyzed in the negative analysis fitting direction relative to DMSO as the negative control and baseline of activity. Using a type of functional reporter, gain or loss-of-signal activity can be used to understand electrical activity.
Spontaneous activity in the cortical cultures was recorded using an Axion Biosystems Maestro 768 channel amplifier and Axion Integrated Studios (AxIS) v1.8 (or later) software. The amplifier recorded from all channels simultaneously (gain = 1200 x; sampling rate = 12.5 kHz/channel): raw signals were filtered with a Butterworth band-pass filter (300-5000 Hz), which filters out slower local field potentials leaving only fast potentials, i.e., "spikes", arising from extracellular currents associated with action potentials (Pine 2006; Wheeler and Nam 2011). On-line spike detection of filtered signals was conducted with the AxIS adaptive spike detector, using a threshold of 8x the root mean squared (rms) noise on each channel. Any electrodes with rms noise levels greater than 5 uV were grounded (e.g., no data were recorded). Once grounded, an electrode was grounded for the duration of the experiment. All recordings were conducted at 37 C. Wells were deemed usable if on the day of the exposure >/= 10 electrodes were active (defined as >/= 5 spikes/min). On DIV 13 or 15, a minimum of three wells from one cortical culture preparation were treated with each compound (0.03-40 uM). Prior to recording baseline activity, each mwMEA plate was placed in the Maestro at 37 C and allowed to sit for 20 min while firing rates stabilized. Baseline activity (40 min) was recorded before the addition of each compound. An additional 40 min of spontaneous activity was recorded in the presence of each compound. Changes in network parameters relative to baseline were assessed following compound treatment.
With `Cc1ccc(C(C)(C)C)c(O)c1`, the compound was called inactive.
As to `CC1=C(C)S(=O)(=O)CCS1(=O)=O`, the compound was called inactive.
Regarding `O=C(N[C@@H](c1ccccc1)[C@@H]1CCCCN1)c1cccc(C(F)(F)F)c1Cl`, the AC50 (in general, the midpoint of the concentration-response curve, whichever way the signal moves) was 5 µM (active).
`CN(C)C(=O)NC1(c2ccccc2)CCN(CC[C@@]2(c3ccc(F)c(F)c3)CN(C(=O)c3ccccc3)CCO2)CC1`: the result was inactive.
Consider `CC(C)NCC(O)c1ccc(O)c(O)c1` (configuration not stated), for which the compound was called inactive.
In the case of `CSc1ccc(Oc2ccc(S(N)(=O)=O)cc2CN(C)C)cc1C`, the compound was classed as inactive.
Regarding `Cc1ccc(-c2cc(C(F)(F)F)nn2-c2ccc(S(N)(=O)=O)cc2)cc1`, the outcome was inactive.
For `COC(=O)[C@H]1[C@H]2C[C@@H]3c4[nH]c5cc(OC)ccc5c4CCN3C[C@H]2C[C@@H](OC(=O)c2cc(OC)c(OC)c(OC)c2)[C@@H]1OC`, the AC50 is 20 µM (active).
As to `Oc1ccc(O)cc1`, the compound was called inactive.
Same read-out and setting: for `c1ccc2occc2c1` the value was “inactive”.
On to `CC(C)COC(=O)CCCCC(=O)OCC(C)C`, for which the compound was called inactive.
`CN(C)CCCN1c2ccccc2Sc2ccc(Cl)cc21`: the compound was called inactive.
As for `Cc1cc(SC2=C(O)C[C@@](CCc3ccc(N)cc3)(C(C)C)OC2=O)c(C(C)(C)C)cc1CO`, the call was inactive.
For the compound `Nc1nc(=S)c2[nH]cnc2[nH]1`, the compound was classed as inactive.
For `CCCC(=O)O`, the result was inactive.
Still for that read-out and setting: with `C/C=C/c1ccc(OC)cc1` the entry was “inactive”.
For `CC(N)=O`, the compound was called inactive.
As to `O=C1OC(c2ccc(O)cc2)(c2ccc(O)cc2)c2ccccc21`, the AC50 is 20 µM (active).
Same read-out and setting: with `Cc1cc(Cc2ccc(N)c(C)c2)ccc1N` the figure was 20 µM (active).
Turning to `NC(=Nc1ccccc1)Nc1ccccc1`, the call was inactive.
On to `CN(C)C(=O)NC1(c2ccccc2)CCN(CCC[C@]2(c3ccc(Cl)c(Cl)c3)CCCN(C(=O)c3ccccc3)C2)CC1`, for which the AC50 was 7.62 µM (active).
As to `Cc1c(C)c2c(c(C)c1O)CCC(C)(COc1ccc(CC3SC(=O)NC3=O)cc1)O2` (configuration not stated), the AC50 was 0.517 µM (active).
On to `CCCCC(CC)COP(=O)(OCC(CC)CCCC)OCC(CC)CCCC` (configuration not stated), for which the result was inactive.
For `O=C(O)CN(CC(=O)O)CC(=O)O`, the compound was called inactive.
For the compound `COc1ccc(OC(F)(F)F)cc1CN[C@H]1CCCN[C@H]1c1ccccc1`, the AC50 was 2.75 µM (active).
With `CCN(CC)CCOc1ccc(C(=C(Cl)c2ccccc2)c2ccccc2)cc1`, the outcome was inactive.
Consider `OCC(CO)n1cnc(-c2ccc(F)cc2)c1-c1ccnc(Oc2ccccc2)n1`, for which the result was inactive.
